Test results from PubChem BioAssay AID1851 (National Center for Advancing Translational Sciences (NCATS), 2009).
Values joined by “and” are separate entries in the source; they are usually repeats but may differ in a detail not shown here. Identical values can stand only once. About 5,800 (36%) of roughly 16,000 compounds were called active. About 23% were inconclusive and are not listed. The call rests on the fitted dose curve; in most records, active means well fitted curve in the direction sought with a large enough effect; inconclusive means small, poorly fitted or top-dose-only effect, or effect the other way; inactive means no such curve, though single readings can be large or run the other way. The list shows a part of the results. A structure can be active in one record and inactive in another. Square brackets hold non-standard residues; d marks the D form. Peptide text beside a SMILES is read from it. * marks the point of attachment. ξ: configuration not given here. Cbz = O=C(OCc1ccccc1)*; ξA = CC(N)C(=O)O

These compounds were tested against Cytochrome P450 2C19 (Homo sapiens) (UniProt P33261) (assay: Cytochrome panel assay with activity outcomes). Conditions: recombinant CYP, pro-luciferin dealkylation, luminescence, p450-cyp2c19; series mostly up to 57.1 µM; activity, negative = inhibition: at the top concentration.
On the % scale 0 is the no-effect control and ±100 the full control effect.

Chain of Cytochrome P450 2C19 (Homo sapiens) (P33261 whole entry, looked up): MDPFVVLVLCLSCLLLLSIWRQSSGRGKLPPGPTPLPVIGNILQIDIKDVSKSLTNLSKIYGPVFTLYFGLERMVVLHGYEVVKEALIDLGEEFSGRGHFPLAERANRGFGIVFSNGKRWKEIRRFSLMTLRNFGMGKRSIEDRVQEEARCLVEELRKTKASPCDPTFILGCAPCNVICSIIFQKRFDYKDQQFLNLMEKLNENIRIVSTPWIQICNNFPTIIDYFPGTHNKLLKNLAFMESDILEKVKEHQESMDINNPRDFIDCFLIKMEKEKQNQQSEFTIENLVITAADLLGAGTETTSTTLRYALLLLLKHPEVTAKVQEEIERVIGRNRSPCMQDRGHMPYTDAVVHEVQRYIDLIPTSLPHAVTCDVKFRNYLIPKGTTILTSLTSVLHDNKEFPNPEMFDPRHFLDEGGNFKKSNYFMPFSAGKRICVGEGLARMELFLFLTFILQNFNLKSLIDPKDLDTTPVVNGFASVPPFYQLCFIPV

Row | SMILES | AC50 | activity, negative = inhibition
1 | Cc1ccc(NC(=O)CSCC(=O)Nc2ccc(N3CCOCC3)c(Cl)c2)cc1 | 14.1 µM (active) | –
2 | CO[C@@H]1COC(=O)[C@@H](CCSC)NC(=O)C/C=C\[C@@H](C)COC(=O)CCC[C@H]1C | – | -34.5% [at 11.4 µM] (inactive)
3 | CC1(C)O[C@H]2[C@@H](O1)[C@@H](On1nnc3ccc(Cl)cc31)O[C@@H]2[C@@H]1COC(C)(C)O1 | – | 17% [at 11.4 µM] (inactive)
4 | CCC(C(=O)c1ccccc1)N(C(=O)c1ccccc1Cl)N1C(=O)C2C3C=CC(C3)C2C1=O (stereo not drawn) | 3.55 µM (active) | –
5 | c1ccc2c(CC3=NCCN3)cccc2c1 | – | -5.96% [at 25.6 µM] (inactive)
6 | CCCCOC(=S)NC(=O)c1sc2ccccc2c1Cl | 0.794 µM (active) | –
7 | Cc1ccc(CONC(=O)/N=C/N(C)C)cc1 | 4.47 µM (active) | –
8 | CN(Cc1cc(Cl)cc(Cl)c1O)Cc1c(O)ccc2ccccc12 | 1.26 µM (active) | –
9 | Nc1nc2c(ncn2[C@@H]2C=C[C@@H](CO)C2)c(=O)[nH]1 | – | -3.48% [at 11.4 µM] (inactive)
10 | O=C(NC(=S)N(CCCCO)C1CCCCC1)c1sc2ccccc2c1Cl | 7.08 µM (active) | –
11 | CC(C)CO[C@H](c1ccc2c(c1)OCO2)[C@H](C)Br | 0.0631 µM (active) | –
12 | COC(=O)/C=C\c1cc(O)ccc1O | 15.8 µM (active) | –
13 | CCC(C(=O)Nc1cccc(C(F)(F)F)c1)c1ccccc1 (stereo not drawn) | – | -24.6% (inactive)
14 | CCCC[C@@H]1C[C@H]1C(NC(=O)c1cccs1)c1ccccc1C(F)(F)F (stereo partly drawn) | 0.631 µM (active) | –
15 | C[C@H](NCCC(c1ccccc1)c1ccccc1)c1ccccc1 | 5.01 µM (active) | –
16 | Cc1ccc(NC(=O)c2ccccc2C(=O)O)cc1C | – | -34.4% [at 11.4 µM] (inactive)
17 | CC(C)=CCC/C(C)=C/CO/N=C1/C[C@@H](O)[C@@H](O)[C@@H]2[C@@H]3C(=O)N(Cc4ccc5c(c4)OCO5)C(=O)[C@H]3CC[C@@H]12 | – | 17.2% [at 11.4 µM] (inactive)
18 | Cc1noc(N)c1C(=O)Nc1ccc(F)cc1 | inactive | –
19 | CSc1cccc(NC(=O)Cn2cccc2)c1 | 6.31 µM (active) | –
20 | O=C(c1ccc(Br)cc1)c1cc([N+](=O)[O-])ccc1N1CCCCC1 | 1.26 µM (active) | –
21 | Clc1ccc2[nH]cc(-c3nnnn3-c3ccccc3)c2c1 | 1.12 µM (active) | –

Row | SMILES | AC50 | activity, negative = inhibition
22 | CCN(c1ccccc1)c1cc(NC)[n+](C)c(C)n1 | – | -3.33% (inactive)
23 | CNc1cnn(-c2ccccc2)c(=O)c1Cl | – | -9.49% (inactive)
24 | CSc1nc2cc(S(=O)(=O)N3CCCCC3)ccc2s1 | 1.26 µM (active) | –
25 | Clc1ccccc1-c1cc(NCc2ccccc2)ncn1 | 7.94 µM (active) | –
26 | OC(CNCc1ccc(F)cc1)(c1ccc(F)cc1)c1ccc(F)cc1 | 7.94 µM (active) | –
27 | COc1ccc(NC(=O)CSc2nncn2C)c([N+](=O)[O-])c1 | 31.6 µM (active) | –
28 | COc1ccc(-c2noc(CCCC(=O)NCCc3ccccc3)n2)cc1OC | 7.08 µM (active) | –
29 | N#Cc1cccc(-c2cc(NCc3cccs3)ncn2)c1 | 10 µM (active) | –
30 | Cc1ccc2nc(Cc3ccc(N)cc3)[nH]c2c1 | 3.55 µM (active) | –
31 | COc1ccc2[nH]cc(CCNc3ncncc3-c3ccccc3C(F)(F)F)c2c1 | 0.251 µM (active) | –
32 | Cc1cccc(Nc2ccccc2C(=O)OCC(=O)NCc2ccco2)c1C | 5.01 µM (active) | –
33 | O=C(Nc1ccc(-c2cn3ccccc3n2)cc1)c1cc(Br)ccc1O | – | -1.2% [at 11.4 µM] (inactive)
34 | CN1CCC2(CC1)CCN(C(=O)c1cc(C(F)(F)F)cc(C(F)(F)F)c1)CC2 | – | -21.7% (inactive)
35 | O=C(c1cc(C(F)(F)F)cc(C(F)(F)F)c1)N1CCC2(CC1)CN(Cc1ccccc1)C2 | – | 23.7% (inactive)
36 | O=C(O)[C@H]1CCCC[C@@H]1C(=O)Nc1nc2ccccc2[nH]1 | – | 26.5% [at 11.4 µM] (inactive)
37 | COCCOC(=O)C1=C(C)NC(=O)N(C(C)=O)C1c1ccc(Cl)cc1 (stereo not drawn) | 3.55 µM (active) | –
38 | Cc1onc(-c2ccccc2Cl)c1C(=O)Nc1nnc(Cc2ccc(Cl)cc2)s1 | 15.8 µM (active) | –
39 | Cc1ccc(C(=O)CNc2nc3c(c(=O)[nH]c(=O)n3C)n2Cc2ccccc2)cc1 | 5.62 µM (active) | –
40 | COc1ccc(C[C@@H]2C(=O)N[C@H](C)C(=O)N(C)[C@@H]3Cc4ccc(cc4)Oc4cc(ccc4O)C[C@H](C(=O)N[C@@H](C)C(=O)N[C@H](C)C(=O)N2C)N(C)C3=O)cc1 | – | 1.07% [at 11.4 µM] (inactive)
41 | CC(C)CCOc1ccc(NC(=O)C2OC3OC(C)(C)OC3C3OC(C)(C)OC23)cc1 (stereo not drawn) | inactive | –
42 | Cc1cc([C@](C)(N)C(=O)O)ccc1P(=O)(O)O | – | 0.228% (inactive)

Row | SMILES | AC50 | activity, negative = inhibition
43 | COCCn1c(=O)c(-c2cccs2)nc2cnc(N(C)C)nc21 | – | -26.2% (inactive)
44 | CN1CCN(CCCNC(=O)C2CCN(c3nnc(-n4cccc4)s3)CC2)CC1 | – | -20.2% (inactive)
45 | Cc1ccc(N2CCN(CCC(=O)O)CC2)cc1 | – | 10.7% [at 11.4 µM] (inactive)
46 | O=[N+]([O-])c1ccc(CS(=O)Cc2ccccc2)cc1 (stereo not drawn) | 1.26 µM (active) | –
47 | Cc1ccc(C)n1N1C(=O)/C(=C\c2ccc(Cl)cc2)SC1=S | 7.94 µM (active) | –
48 | C#CCCCO/N=C1/C[C@@H](O)[C@@H](O)[C@@H]2[C@@H]3C(=O)N([C@@H](C)c4ccccc4)C(=O)[C@H]3CC[C@H]12 | – | -27.2% [at 11.4 µM] (inactive)
49 | O=C(Oc1ccc2c(c1)CN(Cc1ccccc1)CO2)c1ccccc1 | – | -25.4% [at 11.4 µM] (inactive)
50 | Cc1cc2nnc(SCC(=O)OC(C)C)n2c2ccccc12 | 7.94 µM (active) | –
51 | CCc1ccc(N2CC(C)Cn3c2nc2c3c(=O)n(CCN3CCOCC3)c(=O)n2C)cc1 (stereo not drawn) | – | 8.95% (inactive)
52 | COc1cc(NCCC(=O)O)c2ncccc2c1 | – | -14.2% [at 11.4 µM] (inactive)
53 | CSCC[C@H](C=O)NC(=O)[C@H](CC(C)C)NC(=O)[C@H](CC(C)C)NC(C)=O (Ac-Leu-Leu-[dM]-aldehyde) | – | -9.34% (inactive)
54 | COc1cccc(NC(=S)NNC(=O)C(C)n2nc(C)c([N+](=O)[O-])c2C)c1 (stereo not drawn) | 7.94 µM (active) | –
55 | CCNC(=S)NNC(=O)Cc1ccccc1 | – | -16.7% (inactive)
56 | Cc1n[nH]c(=O)n1-c1cccc(C(F)(F)F)c1 | – | -22% (inactive)
57 | COc1ccc(CNc2cc(-c3ccccc3CN(C)C)ncn2)c(OC)c1 | – | 4.98% (inactive)
58 | OC[C@H](S)CS | – | -35.3% [at 11.4 µM] (inactive)
59 | COC(=O)CNC(=O)C(C)NC(=O)CNC(=O)OCc1ccccc1 (stereo not drawn) (Cbz-Gly-[ξA]-Gly-OMe) | 31.6 µM (active) | –
60 | CN(C)N1C(N)=C(C#N)C(c2cccnc2)C2=C1CC(C)(C)CC2=O (stereo not drawn) | – | -55.4% (inactive)
61 | O=C(NCc1ccc(Cl)cc1)c1ccc(Cl)cc1[N+](=O)[O-] | 1.26 µM (active) | –
62 | COC(=O)CCC(NC(=O)OCc1ccccc1)C(=O)NC(CC(C)C)C(=O)OC (stereo not drawn) (Cbz-Glu(OMe)-Leu-OMe; configuration not given here) | 11.2 µM (active) | –
63 | O=C(CN1CCN(C2CCCCC2)CC1)NCCC1=CCCCC1 | – | -1.36% (inactive)

Row | SMILES | AC50 | activity, negative = inhibition
64 | O=C(O)c1cccc(SSc2cccc(C(=O)O)c2)c1 | – | -33.7% [at 11.4 µM] (inactive)
65 | COc1cccc(-c2nccc(NCc3ccc(OC)cc3OC)n2)c1 | 2.51 µM (active) | –
66 | CN1CC[C@@]2(CCCN(C(=O)c3cc(C(F)(F)F)cc(C(F)(F)F)c3)C2)C1 | – | 12.7% (inactive)
67 | Cc1nc2nc(SCC(=O)NCc3ccco3)nn2c(C)c1Cc1c(F)cccc1Cl | 15.8 µM (active) | –
68 | O=C(c1ccccc1)c1nc2ccccc2n(CCCn2c(=O)c(C(=O)c3ccccc3)nc3ccccc32)c1=O | 1 µM (active) | –
69 | COc1cccc(Cn2c(=O)c(-c3cc(F)cc(F)c3)nc3cnc(N(C)C)nc32)c1 | – | 2.39% (inactive)
70 | CC(C)[C@H](NC(=O)OCc1ccccc1)C(=O)N[C@H](C=O)Cc1ccccc1 (Cbz-Val-Phe-aldehyde) | – | -37.5% (inactive)
71 | Cc1nn(C)cc1C(C(=O)NC1CCCCC1)N(C(=O)Cc1cccs1)c1ccc(C(C)C)cc1 (stereo not drawn) | 7.94 µM (active) | –
72 | O=C(O)c1cc(C(=O)C(=O)c2cc(C(=O)O)c(O)c3ccccc23)c2ccccc2c1O | – | -29.3% [at 11.4 µM] (inactive)
73 | COc1cccc(C(=O)Nc2cc(C(F)(F)F)ccc2Cl)c1 | 7.08 µM (active) | –
74 | NC(N)=NC(=O)Cc1c(Cl)cccc1Cl | inactive and 251 nM (active) | –
75 | CCC(C)NC(=O)C1CCN(C(=O)c2ccccc2)CC1 (stereo not drawn) | – | -14.8% (inactive)
76 | N#Cc1cccc(-c2nc(NCc3cccnc3)c3ccccc3n2)c1 | – | -27.2% (inactive)
77 | COC(=O)C/C=C\[C@@H](C)[C@@H](/C=N\O[C@@H](C)CN1CCCc2nc(C)c(C)cc21)OC | – | -26.4% [at 11.4 µM] (inactive)
78 | Cc1cccc(C)c1NC(=O)CS(=O)CC(=O)Nc1ccc(F)cc1F (stereo not drawn) | – | -53.4% (inactive)
79 | COc1cnc(SCc2ccc(Cl)cc2)nc1Cl | 1.58 µM (active) | –
80 | Cc1ncc([N+](=O)[O-])n1CCO | – | 5.25% [at 25.6 µM] (inactive)
81 | CC(=O)Nc1ccc2c(c1)/C(=C/c1ccc([N+](C)(C)C)cc1)c1ccccc1-2 | – | -19.5% [at 11.4 µM] (inactive)
82 | CNC(=O)c1nnn(Cc2ccccc2)c1NC(=O)C(F)(F)F | – | -10.7% (inactive)
83 | Nc1ncnc2nc(N3CCN(CCO)CC3)[nH]c12 | – | -15.5% [at 11.4 µM] (inactive)
